The nature of assay [1]: viability loss in pontine glioma line – cell-based, SU-DIPG-XIII, MIPE5.0, CellTiter-Glo, qHTS, dose response (AID 1347064; cut-off not given, nearly all actives have AC50 up to about 23 µM;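 on AC50: cells exposed to compound for 48 hours before the viability read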). The note with it: CellTiter-Glo ATP luminescence.
A short description of assay [2]: viability loss in pontine glioma line – cell-based, SU-DIPG-XXV, MIPE5.0, CellTiter-Glo, qHTS, dose response (AID 1347065; cut-off not given, nearly all actives have AC50 up to about 26 µM;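 further: cells exposed to compound for 48 hours before ATP readout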). As to conditions: CellTiter-Glo ATP luminescence.
The nature of assay [3]: compounds altering HSF1 focus formation in cells – imaging, Selleck Cancer Library (AID 1347162; in the data active means plate-normalised HSF1 focus index below about 0.46). The note with it: human cells, HSF1 nuclear foci imaging, at 10 µM; SSMD: measured here: HSF1 foci SSMD mean; cell count: measured here: cell number; plate-normalised HSF1 focus index: stronger effect = lower value.
Assay [4] can be described thus: rescue of PC12 cells from polyQ htt toxicity – LDH release (AID 1610). As to conditions: PC12 mutant huntingtin toxicity, final LDH at 4 uM, stronger effect = lower value.
Assay [5] can be described thus: chitosan synthesis blockers in C. neoformans – flow cytometry, Cibacron Brilliant Red staining (AID 1347148; call rule not given here;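 further: compound exposure lasted three days at 37 degrees C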). As to conditions: Cryptococcus neoformans chitosan, stronger effect = lower value; at 10 µM unless noted.
A short description of assay [6]: growth inhibition, single agents and combos, LFS_MB_1R, cell-based, cisplatin or BGB combos, synergistic combos for chromothripsis tumors (AID 1671452).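 Further: cells exposed for 96 hours before readout.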 The note with it: LFS_MB_1R medulloblastoma cells, stronger effect = higher value.
The nature of assay [7]: growth inhibition, single agents and combos, CRL2098, cell-based, BGB or cisplatin IC20 combos, synergistic combos for chromothripsis tumors (AID 1671454).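 Further: cells exposed for 96 h before readout; 0% = vehicle DMSO and 100% = killing by high DMSO.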 As to conditions: CRL2098 osteosarcoma cells, drug combinations, stronger effect = higher value.
A short description of assay [8]: growth inhibition, single agents and combos, HD-MB03, cell-based, BGB or cisplatin IC20 combos, synergistic combos for chromothripsis tumors (AID 1671455; in the data active means inhibition above about 83%;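 further: 0% = vehicle DMSO and 100% = high DMSO as cytotoxic control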). The note with it: HD-MB03 medulloblastoma cells, stronger effect = higher value.
Assay [9] in a line: growth inhibition, single agents and combos, UWB1.289, cell-based, BGB or cisplatin combos, synergistic combos for chromothripsis tumors (AID 1671456).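 Further: cells exposed to compound for four days; 0% = vehicle DMSO and 100% = killing by high DMSO.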 As to conditions: UWB1.289 ovarian carcinoma cells, stronger effect = higher value.
A short description of assay [10]: growth inhibition, single agents and combos, LFS_MB_2R, cell-based, cisplatin combos, synergistic combos for chromothripsis tumors (AID 1671457).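 Further: cells exposed to compound for four days before readout.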 As to conditions: LFS_MB_2R medulloblastoma cells, stronger effect = higher value.
Assay [11] can be described thus: growth inhibition, MDA-MB-436, cell-based, BGB or cisplatin combos, synergistic combos for chromothripsis tumors (AID 1671458; call rule not given here;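 further: cells exposed for 96 hours; 0% = vehicle DMSO and 100% = killing by high DMSO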). The note with it: MDA-MB-436 breast carcinoma growth inhibition, drug combinations, stronger effect = higher value.
Assay [12] in a line: UWB1.289_BRCA1 ovarian cancer growth, cell-based, BGB or cisplatin combinations (AID 1671459). The note with it: UWB1.289 BRCA1 ovarian carcinoma, drug combinations, stronger effect = higher value.
A short description of assay [13]: drug combination toxicity in non-malignant astrocytes – cell-based, BGB or cisplatin IC20 combos, cytotoxicity control for chromothriptic childhood tumor combination screen (AID 1671460).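 Further: cells exposed to compounds for 96 hours before viability readout; 0% = vehicle and 100% = killing control.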 The note with it: Human astrocytes, viability inhibition, drug combinations, at 0.5 µM, stronger effect = higher value.
Assay [14] in a line: BT084 cell growth, single and combined drugs, ICGC_MB145, cisplatin and BGB IC40 combos (AID 1671461).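 Further: cells exposed to drugs for 96 hours; 0% = vehicle DMSO and 100% = high DMSO full killing control.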 As to conditions: BT084 medulloblastoma cells, drug combinations, stronger effect = higher value.
Assay [15] in a line: RCMB18 cell growth, single agent and combined, cisplatin and BGB IC40 combos (AID 1671462).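 Further: cells exposed to compound for four days.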 The note with it: RCMB18 medulloblastoma cells, stronger effect = higher value.
Assay [16] in a line: CRL1545 cell growth, single agent and combined, cisplatin and BGB IC20 combos (AID 1671464).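 Further: cells exposed to compound for 96 hours before readout; 0% = vehicle DMSO and 100% = high DMSO killing control.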 As to conditions: CRL1545 osteosarcoma cells, stronger effect = higher value.
[17] abbreviates: measured here: combination with cisplatin, at 0.5 µM.
The mark [18] stands for this setting: measured here: combination with cisplatin, at 5 µM.

Molecules are shown by their SMILES. Values joined by “and” are separate entries in the source; they are usually repeats but may differ in a detail not shown here. Equal entries are not always repeated. Inconclusive results are not listed. Active and inactive are the calls of the source. Unless noted, no stated cut-off is given here; in the data, active means inhibition above about 80%; inactive means the rest.

As for `C=C(C)[C@H]1Cc2c(ccc3c2O[C@@H]2COc4cc(OC)c(OC)cc4[C@@H]2C3=O)O1`, the AC50 is 8.33 µM (active) in assay [1] and 1.18 µM (active) in [2].

Take `CN1C(=O)CCS(=O)(=O)C1c1ccc(Cl)cc1` (stereo unspecified): the compound was classed as inactive in assay [1].

On to `CN(C)[C@@H]1C(=O)C(C(N)=O)=C(O)[C@@]2(O)C(=O)C3=C(O)c4c(O)cccc4[C@@](C)(O)[C@H]3C[C@@H]12`, for which the result in assay [2] was inactive.

Take `O=C(O)c1nn(Cc2ccc(Cl)cc2Cl)c2ccccc12`: the compound was classed as inactive in assay [2]. Moreover, in [3], the SSMD came out at 0.502, the cell count came out at 6570 and the plate-normalised HSF1 focus index was 1.03 (inactive).

Turning to `O=c1[nH]c2ccccc2n1CCCN1CCC(n2c(=O)[nH]c3cc(Cl)ccc32)CC1`, the compound was classed as inactive in assay [1].

Turning to `O=c1[nH]c2ccccc2n1C1CCN(CCCC(c2ccc(F)cc2)c2ccc(F)cc2)CC1`, the normalised LDH release in assay [4] came to 0.918. For the same compound, the fold fluorescence in assay [5] is 5.15 [at 108.3 µM] (inactive).

For the compound `CN(C)[C@@H]1C(=O)C(C(N)=O)=C(O)[C@@]2(O)C(=O)C3=C(O)c4c(O)cccc4[C@@](C)(O)[C@H]3[C@H](O)[C@@H]12`, the normalised LDH release in assay [4] stood at 0.818. Moreover, the call in assay [1] was inactive.

As to `CCC1(c2ccc(N)cc2)CCC(=O)NC1=O` (stereo unspecified), the outcome in assay [2] was inactive. For the same compound, in assay [3], the SSMD was determined as 1.46, the cell count amounted to 7280 and the plate-normalised HSF1 focus index was 1.05 (inactive).

For `N[C@@H](Cc1ccc(N(CCCl)CCCl)cc1)C(=O)O`, the AC50 in assay [1] was 18.6 µM (active). Further, in assay [3], the SSMD came out at 1.42, the cell count was determined as 7340 and the plate-normalised HSF1 focus index is 1.09 (inactive).

Regarding `C[C@@H]1CC[C@H]2[C@@H](C)C(=O)O[C@@H]3O[C@@]4(C)CC[C@@H]1[C@]32OO4`, in assay [2], the call was inactive.

`C[C@@H]1O[C@@H](O[C@H]2C[C@@H](O)[C@]3(CO)[C@H]4[C@H](O)C[C@]5(C)[C@@H](C6=CC(=O)OC6)CC[C@]5(O)[C@@H]4CC[C@]3(O)C2)[C@H](O)[C@H](O)[C@H]1O`: the AC50 in [2] was 0.0934 µM (active). The fold fluorescence in [5] was 4.64 [at 85.5 µM] (inactive).

`CC[n+]1c(-c2ccccc2)c2cc(N)ccc2c2ccc(N)cc21` gave a normalised LDH release in [4] of 0.673.

Regarding `N[C@@H]1C[C@H]1c1ccccc1`, the compound was called inactive in assay [1] and in assay [2].

Turning to `COc1ccc(C(=O)N2CCCC2=O)cc1`, the result in assay [2] was inactive.

For the compound `Nc1ccncc1`, the fold fluorescence in [5] is 3.69 [at 531.3 µM] (inactive).

In [4], `Oc1cccc2cccnc12` came in with a normalised LDH release of 1.

On to `O=P1(NCCCl)OCCCN1CCCl` (stereo unspecified), for which the outcome in assay [1] and in [2] was inactive. In addition, the inhibition in assay [6] (at 0.5 µM) was -28.1% (inactive) and -35.8% (inactive); in [6] (measured here: combination with BGB IC40, at 0.05 µM), 3.69% and -53.3%; in [6] (setting [17]), -0.682% and -78.4%; in assay [6] (setting [18]) it was -35.6% and -67.8%; in assay [7] (at 0.5 µM), -54.7% (inactive) and -66.2% (inactive); in assay [7] (measured here: combination with BGB at IC20, at 0.5 µM) it was -36.5% and -70.3%. Besides, the inhibition was -76.6% and -81.7% in [7] (measured here: combination with cisplatin at IC20, at 0.5 µM); -1.59% (inactive) and -13.1% (inactive) in assay [8] (at 0.5 µM); -0.444% and -33.2% in [8] (measured here: combo with BGB at IC20, at 0.5 µM); -1.58% and -14.4% in assay [8] (measured here: combo with cisplatin at IC20, at 0.5 µM); -7.68% (inactive) and -24.2% (inactive) in [9] (at 0.5 µM); -37.9% and -17.6% in assay [9] (measured here: inhibition with BGB combination, at 0.05 µM). For the same compound, the inhibition in assay [9] (measured here: inhibition with cisplatin combination, at 0.05 µM) is -13.2% and -26.4%; in [10] (at 0.5 µM), -24.9% (inactive) and -21% (inactive); in assay [10] (setting [17]) it was -18.4% and -33%; in assay [10] (setting [18]), -20.4% and -22.6%; in [11] (at 0.5 µM) it was -32.5% (inactive) and -17.3% (inactive); in assay [11] (measured here: BGB combination, at 0.5 µM), -44.8% and -19%. In addition, the inhibition was -38% and -30.9% in assay [11] (measured here: BGB combination, at 5 µM); -35.4% and -19.9% in assay [11] (measured here: cisplatin combination, at 0.5 µM); -21.1% and -24.7% in assay [11] (measured here: cisplatin combination, at 5 µM); -15.7% and -7.29% in assay [12] (BGB combination, concentration series, at 5 µM); -18.2% (inactive) and -23.7% (inactive) in [12] (at 0.5 µM); -10.3% and -29.5% in assay [12] (cisplatin combination, concentration series, at 5 µM). Besides, the inhibition was -8.49% (inactive) and 1.06% (inactive) in assay [13]; -4.33% and 4.18% in assay [13] (measured here: combo with BGB IC20); -7.61% and -5.83% in assay [13] (measured here: combo with cisplatin IC20); -13.2% (inactive) and -8.24% (inactive) in assay [14] (at 0.5 µM); -6.37% and -25.6% in assay [14] (cisplatin combination, at 0.5 µM); -50% and -9.28% in assay [14] (cisplatin combination, at 5 µM). In addition, the inhibition in assay [14] (measured here: BGB IC40 combination 0.05 uM, at 0.05 µM) is 1.93% and -27.2%; in assay [14] (single agent, at 5 µM), -32% and -16.6%; in assay [15] (at 0.5 µM) it was -14.3% (inactive) and -7.44% (inactive); in assay [15] (cisplatin combo, at 5 µM) it was -2.4% and -9.06%; in assay [15] (measured here: BGB IC40 combination, at 0.05 µM), -18.8% and -23%; in [15] (setting [17]) it was -12.5% and 2.1%. The inhibition is -33% and -28.9% in [15] (single agent, at 5 µM); -45.1% (inactive) and -50.6% (inactive) in assay [16] (at 0.5 µM); -3.77% and -48% in [16] (measured here: with BGB IC20 combination, at 0.5 µM); -65.8% and -54.4% in assay [16] (measured here: with cisplatin IC20 combination, at 0.5 µM); -16.2% and -50% in [16] (single agent, at 0.05 µM); 2.18% and -61% in [16] (single agent, at 5 µM).

Turning to `CC(C)c1cccc(C(C)C)c1O`, the call in assay [1] and in assay [2] was inactive.

As for `C#CCN(C)[C@H](C)Cc1ccccc1`, the compound was called inactive in [1] and in [2].

`NN=C(N)N`: the compound was classed as inactive in assay [1] and in [2].

With `CC1(C)C(C=C(Cl)Cl)C1C(=O)OC(C#N)c1cccc(Oc2ccccc2)c1` (stereo unspecified), the fold fluorescence in [5] is 4.81 [at 120.1 µM] (inactive).

Take `CNCC(O)c1ccc(O)cc1` (stereo unspecified): the call in assay [1] and in assay [2] was inactive.

As for `N#Cc1nn(-c2c(Cl)cc(C(F)(F)F)cc2Cl)c(N)c1S(=O)C(F)(F)F` (stereo unspecified), the fold fluorescence in assay [5] was 4.35 [at 114.4 µM] (inactive).

In the case of `C=C1C[C@@H]2[C@H](CC[C@]3(C)C(=O)CC[C@@H]23)[C@@]2(C)C=CC(=O)C=C12`, the compound was classed as inactive in [1]. For the same compound, the compound was called inactive in assay [2]. In assay [3], the SSMD was found to be 1.72, the cell count was 6870 and the plate-normalised HSF1 focus index was 1.09 (inactive).

For the compound `CN1C(=O)COc2c(C(=O)NC3CN4CCC3CC4)cc(Cl)cc21` (stereo unspecified), the compound was called inactive in [1] and in assay [2].

For the origin of these results see PubChem BioAssay.
